# Whole data set: some 25,000 sequences, median “ln(normalized median fluorescence intensity)” near 9.7, cut for the highest 2% near 11. This excerpt belongs to a sample that is enriched for the highest values.
# Tested on: PfAP2-HC AP2 domain (GST-tagged)
# Assay: gcPBM binding intensity (ln(normalized median fluorescence intensity)); higher = stronger DNA binding
# Method in brief: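 Binding intensity values are the highest Masliner-normalised natural-log median intensity among replicate spots of either probe orientation. The binding step lasted 1 h in 1× PBS with 1% milk, 0.2 mg/ml BSA, 0.5% salmon testes DNA and 0.03% Triton X-100, using GST-tagged P. falciparum DNA-binding domains expressed in E. coli on an Agilent 4 × 180k array of primer-extended double-stranded 36-bp intergenic genomic probes plus negative controls. Alexa488 anti-GST antibody and a 488 nm scan detected bound protein.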
row,Sequence,gcPBM binding intensity (ln)
1,ATATAACATGGACACACACACATATATATATATTAT [CACACA_site6135],10.4
2,TATTTATTGTGATACTTATATTACTTAATGATTAAA [CACACA_negctrl_site676],9.41
3,ATATATATTTTATTATGTACATATAAATATTACACA [XGTACX_site4062],9.57
4,GCATACATCAAGCACACACACACACGCACACGCACA [CACACA_site6311],11.3
5,TGTACAAATATGTTGAAAATAAAATTTCAATATATT [XGTACX_negctrl_site13],9.32
6,GATATGTACTAATACACACACATATATATATATATA [CACACA_site1022],10.2
7,AAATATAAATGGTAATACACATACACACACACATAC [XGTACX_negctrl_site459],10.5
8,TATTCTAATATATGCATACACACAAATGTGAATATA [CACACA_site2143],9.66
9,ATAAAAAAAAGACACACACACATATATATATATATA [CACACA_site3073],10.3
10,CAAAAAAATGTGAAGGCATGCAAATATGTAAAATAA [TGCATGCA_site921],10.9
11,CATATTCCCCCCCACACACACACACCCATACATACC [CACACA_site2303],10.6
12,TGTAGTCTGGAGAAGAGTACACAGTATCTGGTAGCT [XGTACX_site2036],9.72
13,TTGGCATACAGACACACACACACACCCCCACATATA [CACACA_site590],10.9
14,TATATACATATATACACACACATATATATATATATA [CACACA_site2805],10.1
15,ATACGTATATAATATACATGCATATATAGCACATAC [TGCATGCA_site376],9.83
16,CCACACTTAAAATACACACACACCAAAAAAAAAAAA [CACACA_site2709],11.3
17,GTGATTAATATATACACACATACATATATATATATA [CACACA_site2817],9.81
18,TATATATATATATATACACACACACCCACCAAAGCG [CACACA_site7904],10.1
19,ATCTTGAAGATTATTTGTACACAAAAGTTAAAATAT [XGTACX_site242],9.47
20,AAGAAAATAAAAAATAAGCATAATATGATATGATAT [TGCATGCA_negctrl_site196],10.1
21,TTTTTTTTTGAATACAGTACACAAGTGTTAAGTTTA [XGTACX_site7069],9.36
22,AATGATCATATATACACACACACAAAAAAAAAAAAA [CACACA_site4009],11.2
23,AATAATAGAAGCACCCACCCACCACCACCCACACAT [CACACA_negctrl_site1033],10.9

row,Sequence,gcPBM binding intensity (ln)
1,TGAATAATAAAAAATACACACACATATATATATATT [CACACA_site9146],10.1
2,AAAAAAAAAAAGAAGGAAACATTTGACCAAAAATAT [GTGCAC_negctrl_site404],9.58
3,TTTATTAATAGACACACACACACACGCAAAATAAAA [CACACA_site6255],11.2
4,AAGAAAAAATGATGAATAGAGATCAAATCTATATAT [TGCATGCA_negctrl_site29],9.65
5,TATAAATAAAAACACACACACATATATATATATATA [CACACA_site2319],10.4
6,TACACCAAAAAAAAACGTACAAAATCCCACCCAGAC [XGTACX_site4622],11.1
7,TACATAAATTAAAACACACACACACTAAAAAAAAAA [CACACA_site7130],10.5
8,TTATACTAAATGAACACACACACATCTATATTTATA [CACACA_site6199],10.3
9,TAAATAAAAAAACACACACACATATATATATATATA [CACACA_site2269],11.4
10,TATCATTTGGTCTTTTACTTTTTCTGTTTTTTTTTT [CACACA_negctrl_site976],9.91
11,TAAGAAATAAATAGTACACACATAGACACCCACCGA [CACACA_site1516],10.4
12,GTCATATTAATATGTACACACATATTTATATTTATA [CACACA_site6798],9.83
13,ATCTTATATGATCACACACACACGCACAAAACAGAA [CACACA_site4913],10.4
14,AATAAACATAAATACACACACAAAAAAAAAAACATA [CACACA_site4396],10.3
15,AAAATATATTAAGGCACACACATACAGATATATATA [CACACA_site5951],11.1
16,ATAATACCCAAGCACACACACACACCGATATATATA [CACACA_site8344],11.3
17,TTTTATCATATTTATTGTACACATAATATACATATC [XGTACX_site1145],9.99
18,TTTATATTAATTTGTGTAAATGCATATGATGAGCAT [XGTACX_negctrl_site254],9.41
19,TACATACAGAAACACACACACACATATATATATATA [CACACA_site2919],11.1
20,CATTTTGTTTTAAAGTGTACATTATGTAATATAAAA [XGTACX_site647],9.33
21,AAAAAGAAAAAACTTACACACATATATACAGACATG [CACACA_site550],10
22,TTTTACCTAAATATCACACATATTTAAATATATATA [CACACA_site5597],9.57
23,AAAAAAAAAAAAAACACACACATACACCCAAAAATG [CACACA_site4223],10.3

row,Sequence,gcPBM binding intensity (ln)
1,AAAAAAAAAAAAAAAAAAAAAAAAAAAATACGAAAG [GTGCAC_negctrl_site729],9.46
2,AATATAAACAAACACACACACATATATATATATATT [CACACA_site5592],10.3
3,CACTTAAAAAGCTAACGTACAAATACACATATATAA [XGTACX_site1851],9.66
4,TTCAATTTTTTATGAACACACAAAAAAAAAAAAAAA [CACACA_site2533],9.23
5,TAAAATTATGTAATAACACACATATACAATACATAT [CACACA_site1236],9.94
6,TATAATTATATAAATTGTACATAAAAAGTTTTTACT [XGTACX_site3621],9.45
7,TACAGACATAGACACACACACACGCATAAAAAAAAA [CACACA_site6820],11.4
8,ACCATCCTTAATACTTATTTTTTCACAATTAAGTAA [GTGCAC_negctrl_site269],9.59
9,GGTACATACAAACACACACACAAAAAAAAAAAAATA [CACACA_site1577],10.3
10,TATTTCATAATAAATTGTACGCGTAGAAAACCATGA [XGTACX_site7506],9.99
11,GTAATACACAGACACACACACATACACATATTTATA [CACACA_site7313],10.5
12,AAAAAAAAAAGACACACACACACACTAATACATACA [CACACA_site6473],11.4
13,AATGGAAAAATAGGCACACACACATATATACATATA [CACACA_site1298],10.6
14,TACCAAAATAGACACACACACAAAATATGTAAATAT [CACACA_site6963],11
15,CAAATACACGGACACACACACACAAAAAAAAAAAAA [CACACA_site6385],11
16,AATAGAATAATCCTTACACACACACCCACACGAATA [CACACA_site8053],10.4
17,TTTATTAATAAACACACACACACACCCAAAATAAAA [CACACA_site7966],11
18,ACCTATTTCAAACACACACACACACTAACAAACATA [CACACA_site8233],10.8
19,AAAATATATATTAACACACACACAAAAAAAAAAAAA [CACACA_site1325],11.2
20,ACTTCAAAAAAAAAAAAATATATATATATATATTAT [GTGCAC_negctrl_site158],9.33
21,TATATATAAAAAACATGTACACAAATTTACATACAT [XGTACX_site4777],9.79
22,TTATATATTTTTAGGTGTACTTTTTTTTTTTTTTTT [XGTACX_site8164],9.54
23,TATTTTGTTCTTTCCACACACAAATACAGATATTGT [CACACA_site6097],10.1

row,Sequence,gcPBM binding intensity (ln)
1,AAATTACAAATACAAACACACAAATGTTTTTCATTC [CACACA_site3552],9.77
2,CACAGACACGGACACACACACATATATATATATATA [CACACA_site5248],10.4
3,ATACATATGTATATTTGTACATATTAGACAATCTTA [XGTACX_site6706],9.37
4,AATATATGTATATCCACACACATATATATATATATA [CACACA_site1633],9.96
5,AATAAAAAAATAAAATGTACATACAAATAAATAAAT [XGTACX_site5153],9.9
6,TACTTAAAAAAAAAAAAAATAAATATTATGTATTAT [CACACA_negctrl_site138],9.36
7,AAAAAAAAAAGACACACACACATAGACCTCCAATAG [CACACA_site7646],10.5
8,CAATATATTTGATTTACACACTTACAATGTATATAA [CACACA_site2994],9.55
9,ATAAAGAAATAAAGTTGTACATTATATATATATATA [XGTACX_site7729],9.61
10,CAATTTATAAAGAAAACACACATATACCTATATACA [CACACA_site6710],9.85
11,AATACATATAAAAGTACACACACACCCATATATATA [CACACA_site8220],10.5
12,TATATATACAGACACATACACACAAATAAAAAAACA [CACACA_site3413],10.3
13,TTATGCAATTTGTATTGTACATTCATGATATTAATA [XGTACX_site5070],9.53
14,TCTTGATCTTATATATATCTACAATATTTTATACAT [TGCATGCA_negctrl_site569],10.2
15,TTAAGTCCGTTAACAGTGCATTTTTTCTTTTATGTA [GTGCAC_site9867],9.58
16,TCTCATAGGAAACACACACACACACCCACATATATA [CACACA_site1738],11
17,TAGAATAATCCTTACACACACACACCCACGAATAAA [CACACA_site483],10.5
18,GAAATAGAGAGACACACACACATATATTTATGTATT [CACACA_site7794],10.4
19,TATATATATAAATACACACACACACCGATATATATA [CACACA_site5408],10.5
20,GGTACATACAGACACACACACAAAAAAAAAAAAATA [CACACA_site6844],11.2
21,AAAAAAAACACGCGCACACACACACCCACAGACACA [CACACA_site5253],10.7

# Reference: the supplement of paper PMC11417369
